Results: PubChem BioAssay AID1619 (SRMLSC, 2009)
The campaign covered roughly 220,000 compounds. About 830 (0.38%) were called active.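 The calls were made as follows: active = compound inhibiting the enzyme by more than half at any dose during confirmatory dose-response retesting; inconclusive = strong single-dose inhibitors picked by rank but not retested; inactive = the rest.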 These entries were drawn from the full list. Results with a measured potency or affinity are listed apart.

Target: Leucine aminopeptidase (Plasmodium falciparum (isolate 3D7)) (UniProt Q8IL11)
Experiment: P. falciparum M17LAP inhibitors, primary screen, biochemical, fluorogenic H-Leu-NHMec substrate, 1536-well (AID 1619);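 also: plate controls were full reaction with DMSO carrier for no effect and no enzyme background for full effect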
Conditions: recombinant M17LAP, H-Leu-NHMec fluorogenic kinetic assay; at 30 µM; active compounds read high

Chain of Leucine aminopeptidase (Plasmodium falciparum (isolate 3D7)) (Q8IL11 whole entry, looked up): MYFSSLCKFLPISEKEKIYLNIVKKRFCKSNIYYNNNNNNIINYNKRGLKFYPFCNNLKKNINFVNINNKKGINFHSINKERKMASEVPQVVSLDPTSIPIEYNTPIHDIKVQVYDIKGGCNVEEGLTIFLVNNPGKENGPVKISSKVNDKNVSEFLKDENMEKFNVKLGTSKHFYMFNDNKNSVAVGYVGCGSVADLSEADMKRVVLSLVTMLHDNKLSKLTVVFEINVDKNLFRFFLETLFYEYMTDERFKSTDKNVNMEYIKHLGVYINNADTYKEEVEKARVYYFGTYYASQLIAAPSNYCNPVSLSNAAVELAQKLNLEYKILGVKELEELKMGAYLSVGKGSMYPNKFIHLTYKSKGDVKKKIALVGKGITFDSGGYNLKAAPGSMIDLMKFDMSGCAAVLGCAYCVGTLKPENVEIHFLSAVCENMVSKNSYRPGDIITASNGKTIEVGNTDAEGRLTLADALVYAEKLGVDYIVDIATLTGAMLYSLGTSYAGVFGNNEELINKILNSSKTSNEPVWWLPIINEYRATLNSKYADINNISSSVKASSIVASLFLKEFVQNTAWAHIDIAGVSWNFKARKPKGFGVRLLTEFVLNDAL

inhibition, inactive:
Cc1cc(C)c(S(=O)(=O)Nc2c(C)[nH]c(=O)[nH]c2=O)c(C)c1 -3%
Cc1cccc2cc(CN(Cc3ccc(F)cc3)C(=O)N3CCOCC3)c(=O)[nH]c12 6.9%
CN1/C(=C\C(=O)CSc2nnc(NCc3ccccc3)s2)C(C)(C)c2ccccc21 -5.09%
COc1ccccc1Nc1nnc(SCC(=O)N2CCCC2)s1 28.9%
COc1cccc(Nc2nnc(SCC(=O)N3CCOCC3)s2)c1 31.6%
CC1CCCC(C)N1C(=O)CSc1nnc(NC(=O)c2cccs2)s1 (configuration not stated) 35.8%
O=C(Cc1cccs1)Nc1nnc(SCC(=O)N2CCCCC2)s1 4.31%
CN1/C(=C\C(=O)CSc2nnc(N)s2)C(C)(C)c2ccccc21 30.2%
COc1ccc(NC(=O)COC(=O)C2=COCCO2)cc1OC -5.64%
O=C(CN1CCCCC1)NC(=O)NCc1ccccc1 -1.39%
C=CCNC(=O)C(=O)c1cccn1-c1ccsc1C(=O)OC 1.96%
CCOP(=O)(OCC)C(Nc1cccc([N+](=O)[O-])c1)c1ccccc1 (configuration not stated) -1.19%
CC(C)CSc1nnc2[nH]c(=O)cc(N)n12 -1.75%
CCOC(=O)c1oc2cc(O)ccc2c(=O)c1-c1ccc(OC)cc1 14.6%
COC(=O)N/N=C/c1c[nH]c2ccccc12 14.5%
Fc1c(F)c(F)c(N/N=C/c2c[nH]c3ccccc23)c(F)c1F -1.25%
COc1cccc(NC(=O)Nc2nnc(CC(=O)NCc3ccccc3)s2)c1 8.42%
COc1ccc(NC(=O)CSc2ncc(-c3ccc(F)cc3)n2Cc2ccco2)cc1 -16.2%
CCCOC(=O)c1c(NC(=O)C2CCCO2)sc(C(=O)OC)c1C (configuration not stated) 8.59%
Cc1cc(-c2ccccc2)nc(SCC(=O)N2CCCC2)n1 1.7%
CC1CCCCN1C(=O)CSc1nc(-c2ccccc2)cn1N (configuration not stated) 14.6%
COc1ccc(-c2ccnc(SCC(=O)Nc3ccccn3)n2)cc1 7.81%
O=C(CSc1nc(O)cc(=O)n1-c1ccccc1)Nc1ccccn1 14.8%
O=C(N1CCC(O)(c2cccnc2)CC1)C12CC3CC(CC(C3)C1)C2 3.02%
Cc1oc(C(C)(C)C)cc1C(N)=O 5.9%
Cc1c(N(C(=O)CNC(=O)c2ccccc2)C2(C(=O)NC3CCCCC3)CCCCC2)c(=O)n(-c2ccccc2)n1C -1.39%
Clc1ccc(Nc2ccc(-n3ccnc3)nn2)cc1Cl 2.24%
